Values without a mark were called inactive.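 Rule for the calls: active = AUC reduced over 20% with Padj below 0.05 in at least 2 of 3 replicates; inactive = otherwise.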
Key:
Assay in all cases: growth AUC relative to DMSO control (median of replicates) (fraction); higher = more growth (less inhibition), active = hit call of the paper
Details in all cases: 20 µM; 24 h
Akkermansia muciniphila = tested on: Akkermansia muciniphila
Method in brief: (§1)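 For each compound at 20 µM (1% DMSO), gut bacterial monocultures seeded at OD600 0.05 grew anaerobically in mGAM at 37 °C in round-bottom 96-well plates. Hourly OD600 readings over 24 h gave growth curves whose minimum OD was set to 0. Area under these curves was normalised to the plate median of solvent-only wells, or to row and column medians on the industrial chemical plate. Values are medians of three biological replicates grown on separate days.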

Bacteroides caccae = tested on: Bacteroides caccae
Method in brief: as §1

Bacteroides clarus = tested on: Bacteroides clarus
Method in brief: as §1

Bacteroides dorei = tested on: Bacteroides dorei
Method in brief: as §1

Bacteroides stercoris = tested on: Bacteroides stercoris
Method in brief: as §1

[1] = tested on: Bacteroides thetaiotaomicron
Method in brief: as §1

Bacteroides uniformis = tested on: Bacteroides uniformis
Method in brief: as §1

[2] = tested on: Bifidobacterium longum subsp. longum
Method in brief: as §1

Clostridium difficile = tested on: Clostridium difficile
Method in brief: as §1

Collinsella aerofaciens = tested on: Collinsella aerofaciens
Method in brief: as §1

Coprococcus comes = tested on: Coprococcus comes
Method in brief: as §1

Escherichia coli ED1a = tested on: Escherichia coli ED1a
Method in brief: as §1

Escherichia coli IAI1 = tested on: Escherichia coli IAI1
Method in brief: as §1

Eubacterium rectale = tested on: Eubacterium rectale
Method in brief: as §1

[3] = tested on: Fusobacterium nucleatum subsp. animalis
Method in brief: as §1

Lactobacillus gasseri = tested on: Lactobacillus gasseri
Method in brief: as §1

Lactobacillus paracasei = tested on: Lactobacillus paracasei
Method in brief: as §1

Odoribacter splanchnicus = tested on: Odoribacter splanchnicus
Method in brief: as §1

[4] = tested on: Parabacteroides distasonis
Method in brief: as §1

Parabacteroides merdae = tested on: Parabacteroides merdae
Method in brief: as §1

SMILES	growth AUC (Akkermansia muciniphila)	growth AUC (Bacteroides caccae)	growth AUC (Bacteroides clarus)	growth AUC (Bacteroides dorei)	growth AUC (Bacteroides stercoris)	growth AUC [1]	growth AUC (Bacteroides uniformis)	growth AUC [2]	growth AUC (Clostridium difficile)	growth AUC (Collinsella aerofaciens)	growth AUC (Coprococcus comes)	growth AUC (Escherichia coli ED1a)	growth AUC (Escherichia coli IAI1)	growth AUC (Eubacterium rectale)	growth AUC [3]	growth AUC (Lactobacillus gasseri)	growth AUC (Lactobacillus paracasei)	growth AUC (Odoribacter splanchnicus)	growth AUC [4]	growth AUC (Parabacteroides merdae)
CCCN(CCC)c1c([N+](=O)[O-])cc(C(C)C)cc1[N+](=O)[O-]	1.12	1.01	0.978	0.994	0.991	0.962	1.03	1.02	0.991	0.99	1.06	1.02	0.996	1.02	1	0.941	1.09	0.989	0.932	0.984
CC1(C)CON(Cc2ccccc2Cl)C1=O	1.11	0.927	1.01	0.917	0.996	0.98	0.949	0.938	0.977	0.947	1.01	0.965	1.02	1.12	1.05	0.837	1.05	0.899	0.838	0.985
CC1COC(Cn2cncn2)(c2ccc(Oc3ccc(Cl)cc3)cc2Cl)O1 (stereo not given)	1.03	0.868	0.898	0.91	1.12	0.854	0.839	0.938	0.881	0.977	0.72 (active)	0.979	1	0.723 (active)	0.983	0.952	0.986	0.904	0.801	0.871
CON(C)C(=O)Nc1ccc(Cl)cc1	0.997	1.02	0.983	1.03	0.97	1.03	0.999	1.12	1	1.02	1.02	1.01	1	0.999	0.96	1.04	0.97	0.998	1.02	1.02
COC(=O)N(OC)c1ccccc1COc1ccn(-c2ccc(Cl)cc2)n1	0.936	0.803	0.91	0.972	1.09	0.91	0.861	1.03	0.989	1	0.998	1.02	0.99	1.1	1.19	0.88	0.988	0.881	0.57 (active)	0.911
COc1cc(OC)nc(Sc2cccc(Cl)c2C(=O)O)n1	1.28	1.01	0.98	0.959	0.977	1.02	0.986	1	1.01	0.964	1.02	0.981	0.977	1.04	0.941	0.897	0.971	0.985	0.906	0.975
Cc1ccccc1CO[C@@H]1C[C@@]2(C(C)C)CC[C@]1(C)O2 (mixture of isomers)	1.08	0.955	0.967	0.977	1.02	1.01	0.997	1.03	1.04	1.01	1	1.02	0.961	1.14	1.02	0.96	1.01	1.04	0.887	1
CC(C)N(C(=O)COc1nnc(C(F)(F)F)s1)c1ccc(F)cc1	0.411 (active)	1.05	1.02	0.996	0.973	0.952	0.907	1.03	0.955	1.01	0.988	1.03	1.01	1.1	1.05	1.04	1.02	1	0.937	0.986
CC(C)=CC1C(C(=O)OCc2coc(Cc3ccccc3)c2)C1(C)C (stereo not given)	0.878	0.995	0.943	1	0.965	0.973	0.988	0.899	1.02	0.936	1.01	0.996	1.01	0.917	0.878	1.06	1.12	0.98	1.01	0.944
CO/N=C(/C1=NOCCO1)c1ccccc1Oc1ncnc(Oc2ccccc2Cl)c1F	0.963	0.987	0.957	0.938	0.941	0.961	0.963	0.845	0.948	1.02	0.962	0.967	1.03	0.963	0.978	0.992	1	0.974	0.678 (active)	0.892
CCCOCC(=Nc1ccc(Cl)cc1C(F)(F)F)n1ccnc1	1.03	0.955	0.919	0.982	1.16	0.934	0.913	1.03	0.922	0.941	0.505 (active)	0.994	0.995	0.382 (active)	1.11	0.894	0.938	0.932	0.746 (active)	0.894
Oc1ccc(-c2ccccc2)cc1	0.809	1.03	0.948	0.991	0.815	0.985	0.957	0.899	1.03	1	1.01	0.991	0.987	1	0.968	1.04	0.693	1.09	1.02	0.989
N#Cc1cc(I)c(O)c(I)c1	0.914	0.802	0.76 (active)	0.776	0.939	0.919	0.799 (active)	0.941	0.919	1.04	1.02	0.891	0.764 (active)	0.954	0.828	0.95	0.982	0.853	0.814	0.802
CCCN(CCC)c1c([N+](=O)[O-])cc(C(F)(F)F)cc1[N+](=O)[O-]	1.02	1.02	1.04	1.03	1.05	0.976	1.01	1.1	1	1.01	1	1.02	1.01	1.01	1.03	1.03	1.09	1.01	1.09	1.01
COC(=O)c1ccccc1CS(=O)(=O)NC(=O)Nc1nc(OC)cc(OC)n1	0.94	1.02	0.972	0.985	0.969	1.02	1.01	1.05	1.02	0.956	1.02	0.974	0.978	0.998	0.999	0.996	1	1.02	0.998	1
CCOCCN(C(=O)CCl)C(=C(C)C)c1ccccc1	0.903	1.01	0.998	1	0.967	0.937	0.944	1.04	0.954	1.02	0.999	0.98	0.976	0.982	0.986	0.935	1.01	0.978	0.955	1

SMILES	growth AUC (Akkermansia muciniphila)	growth AUC (Bacteroides caccae)	growth AUC (Bacteroides clarus)	growth AUC (Bacteroides dorei)	growth AUC (Bacteroides stercoris)	growth AUC [1]	growth AUC (Bacteroides uniformis)	growth AUC [2]	growth AUC (Clostridium difficile)	growth AUC (Collinsella aerofaciens)	growth AUC (Coprococcus comes)	growth AUC (Escherichia coli ED1a)	growth AUC (Escherichia coli IAI1)	growth AUC (Eubacterium rectale)	growth AUC [3]	growth AUC (Lactobacillus gasseri)	growth AUC (Lactobacillus paracasei)	growth AUC (Odoribacter splanchnicus)	growth AUC [4]	growth AUC (Parabacteroides merdae)
CNC(=O)O/N=C(\C)C(C)S(C)(=O)=O (stereo not given)	1.15	0.99	1.01	0.969	0.931	1.03	1.01	1.27	0.98	0.953	1.02	0.961	0.979	1.03	0.972	0.905	0.894	1.11	0.955	0.956
CNC(=O)Oc1cccc2c1OC(C)(C)O2	0.915	1.07	1.01	0.982	1.02	1.04	0.997	1.06	1.06	1	1.02	1	0.993	0.967	1.01	1.11	0.984	1.02	1.02	1.02
CCS(=O)c1c(C#N)nn(-c2c(Cl)cc(C(F)(F)F)cc2Cl)c1N (stereo not given)	0.952	1.04	0.996	1.01	1.04	0.961	0.959	1.01	1.02	1.01	0.99	0.988	0.995	1.02	1.04	0.909	1.02	0.971	0.949	0.965
CCNc1nc(Cl)nc(NCC)n1	0.894	1	1.01	1.02	1.02	1.01	1.01	1.05	1.01	1.04	1.01	1.05	1.03	0.961	0.977	1.09	1	0.998	1.01	1.01
Nc1nc(N)nc(Cl)n1	1.01	1.05	1.02	1.01	1.16	1.01	1.02	1.01	1.03	0.992	1.02	1.04	1.01	0.971	1.08	1.02	0.991	1	1.01	1.02
O=P(OCCCl)(OCCCl)OCCCl	0.628 (active)	0.985	0.986	0.995	0.651 (active)	0.972	0.874	0.895	0.963	0.977	0.916	0.98	0.963	0.89	0.88	0.98	1.09	0.868	0.989	0.921
COP(=S)(OC)Oc1ccc(S(C)(=O)=O)c(C)c1	0.98	0.994	1	0.974	1.04	0.994	0.964	0.831	0.985	1.01	1.03	0.991	0.985	1	1.1	0.901	1.01	1.03	0.987	0.993
COc1cc(OC)nc(Oc2cccc(Oc3nc(OC)cc(OC)n3)c2C(=O)[O-])n1.[Na+]	0.934	0.973	0.963	1.02	0.99	1.01	1	0.965	1.06	1.02	0.98	0.989	0.979	1.01	1.04	0.958	0.982	1.01	0.994	1.01
Cc1cc(Cl)ccc1O	1.04	1.02	1.03	1.01	1.09	1.03	1	0.911	1	1.01	0.989	1	1.02	1.02	1.07	0.979	0.873	1.07	1.02	1.04
COC(=O)[C@@H](C)N(C(=O)Cc1ccccc1)c1c(C)cccc1C	0.957	0.968	0.98	0.964	0.954	0.93	0.897	1.01	0.998	1.03	0.978	1.02	1.02	0.991	0.913	0.944	0.979	0.925	0.948	0.921
CCc1cccc(C)c1N(C(=O)CCl)[C@@H](C)COC	1.13	0.95	0.99	0.98	1.2	0.975	1	1.03	0.961	0.963	0.976	0.981	1.01	1.06	1.15	0.944	1.01	1.02	1.01	0.938
CCNS(=O)(=O)C(F)(F)C(F)(F)C(F)(F)C(F)(F)C(F)(F)C(F)(F)C(F)(F)C(F)(F)F	0.945	0.986	0.906	1.02	0.896	0.993	0.966	0.905	1.04	1.13	0.995	0.987	0.99	0.975	0.968	1.05	0.891	0.978	1.01	0.947
COc1cc(Cl)c(OC)cc1Cl	1.03	1.04	1	1.04	1.01	1.04	1	0.995	1.05	1.11	1.04	1.03	1.01	0.986	0.951	0.94	0.94	1	1.02	1.05
CCC(=O)Nc1ccc(Cl)c(Cl)c1	0.797	1	0.978	1.03	0.972	0.988	0.969	0.837	1.03	0.999	1	0.943	0.99	0.992	0.87	0.979	0.922	0.943	0.994	0.995
Oc1cc(Cl)c(Cl)cc1Cl	0.97	0.934	0.945	0.936	0.913	0.986	0.992	1.02	0.929	0.922	0.983	0.978	0.938	0.97	1	0.843	0.971	1.12	0.962	0.927
CC1(C)C(/C=C(\Cl)c2ccc(Cl)cc2)C1C(=O)OC(C#N)c1ccc(F)c(Oc2ccccc2)c1 (stereo not given)	0.965	0.993	0.985	1.04	1	1	0.99	0.94	1.09	1.04	0.968	0.986	1.01	0.864	1.02	1.04	0.913	1.03	1	1

— the supplement of paper PMC12669032
